Laboratory results from PubChem BioAssay (Tox21).
Inconclusive results are not listed. The source made the active and inactive calls. Unless noted, calls come from the whole dose curve; as a rule, active = well fitted curve in the direction sought with a large enough effect in the repeat runs; inconclusive = weak or mixed curves; inactive = no such curve, though single readings can be large; an effect the other way counts as inactive or inconclusive.

Tests used:
[1] = qHTS assay for small molecules that induce genotoxicity in human embryonic kidney cells expressing luciferase-tagged ATAD5 (AID 651632); note: nearly all actives have a fitted effect of over 15% in size
How it was run: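 Test compounds were delivered by pin tool onto HEK293T reporter cells (2,000/well) expressing ATAD5 fused to luciferase. After 16 hr at 37C, 5% CO2, Amplite was added for 30 min at room temperature and luminescence was measured.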

[2] = qHTS assay for small molecule agonists of the p53 signaling pathway - cell viability (AID 651633; calls by dose curve;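 note: p53RE-bla HCT reporter cells with a stable beta-lactamase p53 reporter; nearly all actives have a fitted effect of over 30% in size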)
How it was run: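 Viability counter-read: CellTiter-Glo luminescence (30 min, room temperature) in the same p53RE-bla plates. These plates had been exposed to compounds for 16 h at 37 C.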

[3] = qHTS assay for small molecules that induce genotoxicity in human embryonic kidney cells expressing luciferase-tagged ATAD5 - cell viability (AID 651634; calls by dose curve; note: nearly all actives have a fitted effect of over 25% in size)
How it was run: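 Quantitative high-throughput format. HEK293T cells expressing ATAD5 fused to luciferase were plated at 2,000 cells/well and treated 15.5 hr with compound versus DMSO. Viability was determined by fluorescent live-cell protease substrate, 30 min at 37C.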

[4] = qHTS assay for small molecule disruptors of the mitochondrial membrane potential - cell viability (AID 720634; calls by dose curve;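 note: human HepG2 liver cancer cells; nearly all actives have a fitted effect of over 20% in size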)
How it was run: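 Same-well counter-screen: following the MMP dye addition, CellTiter-Glo was added to 1 hr compound-treated HepG2 cells and luminescence read after 30 min at room temperature.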

[5] = qHTS assay for small molecule disruptors of the mitochondrial membrane potential (AID 720635); note: potency is the fitted concentration of half-maximal effect
How it was run: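 Mitochondrial membrane potential tracked with Mito-MPS dye, red aggregates (ex 540/em 590 nm) against green monomers (ex 490/em 535 nm). Compound treatment 1 hr at 37C, dye 30 min in HepG2.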

[6] = qHTS assay to test for compound auto fluorescence at 590 nm (red) in HepG2 cells (AID 720674)
How it was run: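 Red autofluorescence (Ex/Em 540/590 nm, Rose Bengal sodium equivalents) was measured in HepG2 cells, 2,000 per well in MEM plus 10% FBS, plated overnight at 37 C. Readings were taken 1 hr after adding 23 nL compound or DMSO, at 37 C and 5% CO2.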

[7] = qHTS assay to test for compound auto fluorescence at 535 nm (green) in HepG2 cells (AID 720675)
[8] = qHTS assay to test for compound auto fluorescence at 590 nm (red) in HEK293 cells (AID 720679)
How it was run: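 Intensity at 540nm excitation and 590nm emission is reported as Rose Bengal sodium-equivalent autofluorescence. Measurements followed overnight exposure (37C, 5% CO2) of HEK293 cells, 2,000 per well, to 23 nL compound.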

[9] = qHTS assay to test for compound auto fluorescence at 535 nm (green) in HEK293 cells (AID 720680)
[10] = qHTS assay to test for compound auto fluorescence at 460 nm (blue) in HEK293 cell free culture (AID 720681)
How it was run: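 Blue fluorescence (Ex 405/Em 460 nm, triamterene-equivalent) was read immediately after pin transfer of compound or DMSO into medium (DMEM, 10% FBS) without cells.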

[11] = qHTS assay to test for compound auto fluorescence at 590 nm (red) in HepG2 cell free culture (AID 720684)
How it was run: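 Cell-free; medium MEM + 10% FBS; compound or DMSO added by pintool; read Ex 540/Em 590 nm; Rose Bengal sodium as red reference fluorophore.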

[12] = qHTS assay to test for compound auto fluorescence at 460 nm (blue) in HepG2 cell free culture (AID 720685)
How it was run: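 Cell-free plates of MEM plus 10% FBS received 23 nL compound or DMSO vehicle; blue-channel (405/460 nm) intensity scored against triamterene as reference fluorophore.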

[13] = qHTS assay to test for compound auto fluorescence at 535 nm (green) in HepG2 cell free culture (AID 720686)
[14] = qHTS assay to test for compound auto fluorescence at 460 nm (blue) in HepG2 cells (AID 720687)
How it was run: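 Blue-channel autofluorescence (Ex/Em 405/460 nm, triamterene-equivalent) was measured after 1 hr compound exposure at 37 C, 5% CO2. Cells were HepG2, plated overnight at 37 C in MEM plus 10% FBS.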

[15] = target: Glucocorticoid receptor (Homo sapiens) (UniProt P04150); assay: qHTS assay to identify small molecule agonists of the glucocorticoid receptor (GR) signaling pathway (AID 720691; active = well fitted activation curve with a large enough effect in the signal ratio in the repeat runs, not every such curve was filed as active; the % refers to the signal ratio; note: potency is the fitted concentration of half-maximal effect); details: GR-bla HeLa, beta-lactamase reporter ratio, 18 h; activation: at 62.4 µM (top of the series) unless noted
Chain of Glucocorticoid receptor (Homo sapiens) (P04150 whole entry, looked up): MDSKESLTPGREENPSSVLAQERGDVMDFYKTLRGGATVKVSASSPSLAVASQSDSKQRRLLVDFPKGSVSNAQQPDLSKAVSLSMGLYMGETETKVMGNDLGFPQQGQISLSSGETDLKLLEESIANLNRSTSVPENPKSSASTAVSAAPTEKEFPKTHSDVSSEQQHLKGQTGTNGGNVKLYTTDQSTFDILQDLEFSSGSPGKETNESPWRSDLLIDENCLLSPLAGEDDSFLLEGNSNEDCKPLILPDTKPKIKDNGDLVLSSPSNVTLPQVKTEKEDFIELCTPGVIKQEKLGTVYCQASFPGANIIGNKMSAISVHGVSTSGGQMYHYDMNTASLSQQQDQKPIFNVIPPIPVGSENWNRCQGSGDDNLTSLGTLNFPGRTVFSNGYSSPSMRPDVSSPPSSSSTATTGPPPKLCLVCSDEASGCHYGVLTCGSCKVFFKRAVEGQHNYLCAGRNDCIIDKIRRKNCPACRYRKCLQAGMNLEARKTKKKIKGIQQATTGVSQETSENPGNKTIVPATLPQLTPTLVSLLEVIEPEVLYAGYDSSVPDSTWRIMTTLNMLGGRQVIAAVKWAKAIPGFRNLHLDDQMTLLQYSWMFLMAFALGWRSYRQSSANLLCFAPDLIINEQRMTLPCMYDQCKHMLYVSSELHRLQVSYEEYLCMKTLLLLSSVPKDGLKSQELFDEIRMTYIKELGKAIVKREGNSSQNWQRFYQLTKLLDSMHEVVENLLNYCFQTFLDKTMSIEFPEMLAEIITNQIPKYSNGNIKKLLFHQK
How it was run: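 A HeLa cervical cancer line expressing GR and a glucocorticoid response element-driven beta-lactamase gene is treated with compounds for 18 h; LiveBLAzer B/G FRET substrate is then applied and fluorescence read.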

[16] = target: Glucocorticoid receptor (Homo sapiens) (UniProt P04150); assay: qHTS assay to identify small molecule antagonists of the glucocorticoid receptor (GR) signaling pathway (AID 720692; active = well fitted inhibition curve with a large enough effect in the signal ratio in the repeat runs, not every such curve was filed as active; the % refers to the signal ratio)
How it was run: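 GRE-bla HeLa line, dex-stimulated (5 nM final). Compound exposure 18 h, 37 C. Beta-lactamase FRET read after 2 h RT substrate.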

[17] = qHTS assay to test for compound auto fluorescence at 460 nm (blue) in HEK293 cells (AID 720678)
How it was run: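 HEK293, 2,000 cells/well, 10% dialyzed FBS; attach 4-5 hr 37C; pin compound or DMSO; o/n 37C/5% CO2; fluorescence 405/460 nm; triamterene-equivalent units.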

[18] = qHTS assay to test for compound auto fluorescence at 590 nm (red) in HEK293 cell free culture (AID 720683)
How it was run: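 Red-channel autofluorescence of compounds in culture medium (DMEM, 10% FBS), no cells, measured at 540/590 nm. Rose Bengal sodium is the reference fluorophore for equivalence.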

[19] = qHTS assay to test for compound auto fluorescence at 535 nm (green) in HEK293 cell free culture (AID 720682)
How it was run: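 No cells present: wells hold DMEM supplemented with 10% FBS, into which compound or vehicle is pinned. Green emission is then recorded (485 nm excitation, 535 nm emission) and scaled to fluorescein.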

Measured: Potency

CCCCCCCC/C=C\CCCCCCCC(=O)OCC
not listed: [17] | [18] | [19]
inactive: all other assays above

CCC(C)c1cc(C(C)(C)C)c(O)c(C(C)(C)C)c1 (stereo unspecified)
active: [5] 21.3 µM
not listed: [2] | [18] | [19]
inactive: all other assays above

Clc1ccc2c(c1)CCc1cccnc1C2=C1CCNCC1
not listed: [3] | [5] | [14] | [16] | [19]
inactive: all other assays above

CCOC(=O)C1=C[C@]2(CC)CCCN3CCc4c(n1c1ccccc41)[C@@H]32
not listed: [5] | [14]
inactive: all other assays above

O=C(O)c1nc(Cl)c(Cl)c(Cl)c1Cl
not listed: [3] | [15] | [16] | [17] | [19]
inactive: all other assays above

CCC(Cl)CCC(Cl)C(Cl)CC(Cl)C(Cl)C(Cl)CCl (stereo unspecified)
not listed: [5] | [9] | [17]
inactive: all other assays above

CC1CCC(=O)C1=O (stereo unspecified)
not listed: [2] | [16] | [18] | [19]
inactive: all other assays above

CCC(=O)O[C@]1(C(=O)CCl)[C@@H](C)C[C@H]2[C@@H]3CCC4=CC(=O)C=C[C@]4(C)[C@@]3(F)[C@@H](O)C[C@@]21C
active: [5] 23.7 µM | [15] 0.6 nM
not listed: [2] | [16] | [17]
inactive: all other assays above

CCCOC(C(=O)OC1CCN(C)CC1)(c1ccccc1)c1ccccc1
not listed: [5] | [15] | [17]
inactive: all other assays above

CC(C)Nc1ccc(NC(C)C)c2c1C(=O)c1ccccc1C2=O
active: [5] 11.3 µM
not listed: [3] | [4] | [14]
inactive: all other assays above

Cc1c(N)cccc1[N+](=O)[O-]
not listed: [3] | [6] | [13] | [15]
inactive: all other assays above

CCC(CC)Nc1ccc(C)c(C)c1
not listed: [5] | [15] | [16] | [17]
inactive: all other assays above

C1CCCNCCC1
not listed: [3] | [6] | [9] | [15] | [16]
inactive: all other assays above

CCOC(=O)C(F)(F)F
not listed: [5] | [9] | [17] | [19]
inactive: all other assays above

Cc1nn(C)c(Oc2ccccc2)c1/C=N/OCc1ccc(C(=O)OC(C)(C)C)cc1
active: [5] 17.2 µM
not listed: [4] | [13] | [16]
inactive: all other assays above
